Calls of active or inactive are those of the source. How the source made its calls: active means hit-call score of the fitted dose curve at least 0.9, where 1 is the maximum; inactive means score below 0.9.
Test: ATG_NF_kB_CIS: Attagene CIS-FACTORIAL HepG2 Assay for human Nuclear Factor Kappa B (NF-kB) (AID 2282991)
Details: HepG2 Attagene cis-factorial NF-kB reporter mRNA; actives raise or lower the signal
In short: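 Endpoint from a 52-component multiplexed HepG2 reporter panel: cis-regulated transcription units transiently transfected, 24 h dosing, reporter mRNA quantified by RT-PCR and capillary electrophoresis, scored as increase or decrease against DMSO.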

Row | SMILES | outcome | AC50
1 | CN1CN(C)CN(C)C1 | inactive | –
2 | Cc1ccc2c(c1)OCC(=O)CO2 | inactive | –
3 | C=CC(=O)OCC(F)(F)C(F)(F)C(F)(F)C(F)(F)C(F)(F)C(F)(F)C(F)(F)C(F)F | – | 80.2 µM (active)
4 | C[Si](Cl)(Cl)CCC(F)(F)C(F)(F)C(F)(F)C(F)(F)C(F)(F)C(F)(F)F | inactive | –
5 | CSc1ccc(O)cc1C | inactive | –
6 | CCC(=O)OC(C)c1ccccc1 (configuration not stated) | inactive | –
7 | CCCCCCCCCCCCCCCCC | inactive | –
8 | FC(F)(F)C(F)(F)C(F)(F)CC1CO1 (configuration not stated) | inactive | –
9 | CCCCCCCC/C=C\CCCCCCCC(=O)OCC(O)CO (configuration not stated) | inactive | –
10 | C=C(C)CCCC | inactive | –
11 | OCCCC(F)(F)C(F)(F)C(F)(F)C(F)(F)C(F)(F)C(F)(F)C(F)(F)C(F)(F)F | inactive | –
12 | CNS(=O)(=O)C(F)(F)C(F)(F)C(F)(F)C(F)(F)C(F)(F)C(F)(F)C(F)(F)C(F)(F)F | inactive | –
13 | CCOC(C=C(C)CCC=C(C)C)OCC | inactive | –
14 | CCCCCCCC/C=C\CCCCCCCC(=O)N(C)CC(=O)O | inactive | –
15 | O=C1c2ccccc2C(=O)c2c(Cl)cccc21 | – | 4.35 µM (active)
16 | O=C(O)CCC(F)(F)C(F)(F)C(F)(F)F | inactive | –
17 | CC(C)CC=C(C=O)c1ccccc1 | inactive | –
18 | O=C(Cl)C(F)(F)C(F)(F)C(F)(F)C(F)(F)C(F)(F)C(F)(F)F | inactive | –
19 | OCC(O)CC(F)(F)C(F)(F)C(F)(F)C(F)(F)C(F)(F)C(F)(F)C(F)(F)C(F)(F)F (configuration not stated) | inactive | –
20 | CCOC(=O)CCC(C)=O | inactive | –
21 | CCC(C)CO (configuration not stated) | inactive | –
22 | NC(=O)C(F)(F)C(F)(F)C(F)(F)F | inactive | –
